Assay results as given in the supplement of paper PMC10127200.
Where a name gives a salt, the structure may show the parent alone.

Experiments:
Test in all cases: Euclidean distance of Cell Painting phenotypic profile (signed KS, 77 features) to DMSO centroid (dimensionless distance); 5 or 10 uM (library dependent); higher = stronger phenotypic change vs DMSO (phenoactivity)
Details in all cases: 48 h
786-O = tested on: 786-O
In short: (§1)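 Library compounds were applied at 10 or 5 uM, depending on the library, with 0.1% DMSO final, for 48 h to five cancer lines and a healthy fibroblast line. After staining, cells were imaged confocally at 20X across 9 fields per well, and Harmony extracted 77 features, each scored as a signed Kolmogorov-Smirnov statistic against vehicle wells on the same plate. Phenoactivity is the Euclidean distance between each profile and the median vehicle profile, with profiles first plate-position corrected, correlation-weighted and averaged over replicates at the top dose.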

A549 = tested on: A549
In short: as §1

DU145 = tested on: DU145
In short: as §1

FB = tested on: FB
In short: as §1

HEPG2 = tested on: HEPG2
In short: as §1

OVCAR4 = tested on: OVCAR4
In short: as §1

SMILES | Euclidean distance (786-O) | Euclidean distance (A549) | Euclidean distance (DU145) | Euclidean distance (FB) | Euclidean distance (HEPG2) | Euclidean distance (OVCAR4)
CO/N=C(\C(=O)N[C@@H]1C(=O)N2C(C(=O)O)=CCS[C@H]12)c1csc(N)n1 [Ceftizoxime] | 1.04 | 1.74 | 0.987 | 1.24 | 0.67 | 1.56
Cc1cc(=O)n(-c2ccccc2)n1C [Antipyrine] | 1.52 | 0.45 | 1.03 | 1.42 | 0.888 | 0.707
Cc1nc(NC(=O)N2CCC[C@H]2C(N)=O)sc1-c1ccnc(C(C)(C)C(F)(F)F)c1 [Alpelisib (BYL719)] | 1.4 | 1.45 | 1.3 | 2.29 | 1.09 | 2.02
Nc1nc(Cl)nc2c1ncn2[C@H]1C[C@H](O)[C@@H](CO)O1 [Cladribine] | 2.58 | 3.28 | 2.27 | 3.14 | 2.67 | 3.21
COc1ccc(C2CC(=O)c3c(O)cc(OC4OC(COC5OC(C)C(O)C(O)C5O)C(O)C(O)C4O)cc3O2)cc1OC (configuration not stated) [Methyl-Hesperidin] | 0.924 | 0.527 | 1.16 | 0.637 | 0.966 | 1.25
O=C(NCc1cccc(O)c1)Nc1nc(-c2ccncc2)cs1 | 1.82 | 1.54 | 3.26 | 3.61 | 1.47 | 1.88
NCC[C@H](O)C(=O)N[C@@H]1C[C@H](N)[C@@H](O[C@H]2O[C@H](CN)[C@@H](O)[C@H](O)[C@H]2O)[C@H](O)[C@H]1O[C@H]1O[C@H](CO)[C@@H](O)[C@H](N)[C@H]1O [Amikacin disulfate] | 1.64 | 0.597 | 0.666 | 0.868 | 0.695 | 0.989
Nc1nc(CC(=O)Nc2ccc(CCNC[C@H](O)c3ccccc3)cc2)cs1 [Mirabegron] | 0.989 | 1.17 | 1.1 | 1.21 | 0.802 | 1.68
COCC1=C(C(=O)OC(C)OC(=O)OC(C)C)N2C(=O)[C@@H](NC(=O)/C(=N\OC)c3csc(N)n3)[C@H]2SC1 (some centres not stated) [Cefpodoxime proxetil] | 1.25 | 0.683 | 0.813 | 1.04 | 0.687 | 0.958
C=CC(=O)N1CCC(Oc2cc3c(Nc4ccc(Cl)c(Cl)c4F)ncnc3cc2OC)CC1 [Poziotinib (HM781-36B)] | 1.98 | 3.02 | 2.11 | 2.99 | 3.43 | 2.12
NC(=O)c1ccc(OCCCN2CC3CCCC3C2)cc1 (configuration not stated) | 1.32 | 1.16 | 1.39 | 1.36 | 0.495 | 1.23
CCCCC[C@H](O)/C=C/[C@H]1[C@H](O)CC(=O)[C@@H]1C/C=C\CCCC(=O)O [Prostaglandin E2 (PGE2)] | 1.77 | 0.85 | 0.915 | 1.08 | 0.522 | 1.33
CC(=O)Oc1ccccc1C(=O)O [Aspirin] | 0.701 | 0.531 | 0.625 | 0.734 | 0.608 | 0.816
CCCCOc1ccc(C(=O)Nc2ccc(F)cc2F)cc1 | 1.45 | 1.45 | 1.14 | 1.28 | 0.872 | 1.5
CS(=O)(=O)CCNCc1ccc(-c2ccc3ncnc(Nc4ccc(OCc5cccc(F)c5)c(Cl)c4)c3c2)o1 [Lapatinib] | 4.13 | 3.1 | 2.2 | 2.22 | 3.72 | 3.77
NC(=O)c1noc([C@H](CCCC2CCCCC2)CC(=O)NO)n1 | 1.23 | 0.66 | 0.701 | 1.25 | 0.93 | 0.933
Cc1ncc([N+](=O)[O-])n1C [Dimetridazole] | 1.08 | 0.82 | 1.15 | 0.783 | 0.672 | 0.957
CN1CCN(CCOc2cc(OC3CCOCC3)c3c(Nc4c(Cl)ccc5c4OCO5)ncnc3c2)CC1 [Saracatinib (AZD0530)] | 3.22 | 3.83 | 1.78 | 3.97 | 1.98 | 3.34
CC(C)NC(=O)COc1cccc(-c2nc(Nc3ccc4[nH]ncc4c3)c3ccccc3n2)c1 | 2.53 | 3.23 | 3.11 | 2.67 | 1.76 | 2.43
CC(=O)Oc1cc(C(C)C)c(OCCN(C)C)cc1C [Moxisylyte hydrochloride] | 0.394 | 0.612 | 1.83 | 1.12 | 0.369 | 0.608
CC(C)[C@H]1CC[C@H](C(=O)N[C@H](Cc2ccccc2)C(=O)O)CC1 [Nateglinide] | 2.04 | 1.19 | 1.17 | 0.97 | 0.589 | 1.71
Oc1cccc(-c2nc(N3CCOCC3)c3oc4ncccc4c3n2)c1 | 1.25 | 3.67 | 1.5 | 2.89 | 0.936 | 2.62
CCOC(=O)C1=C(COCCN)NC(C)=C(C(=O)OC)C1c1ccccc1Cl (configuration not stated) [Amlodipine Besylate] | 1.08 | 0.672 | 0.871 | 1.18 | 1.64 | 1.07
Cc1nc2cccc(N)c2c(=O)n1C1CCC(=O)NC1=O (configuration not stated) [Avadomide(CC-122)] | 0.872 | 1.22 | 1.16 | 1.02 | 0.382 | 0.966

SMILES | Euclidean distance (786-O) | Euclidean distance (A549) | Euclidean distance (DU145) | Euclidean distance (FB) | Euclidean distance (HEPG2) | Euclidean distance (OVCAR4)
CNS(=O)(=O)CCc1ccc2[nH]cc(C3CCN(C)CC3)c2c1 [Naratriptan] | 1.48 | 0.741 | 1.01 | 0.996 | 0.943 | 1.33
CC(C)(Sc1ccncc1-c1ccc(C#N)c2ccccc12)C(=O)O [Verinurad (RDEA3170)] | 0.821 | 0.673 | 0.864 | 1.25 | 0.457 | 1.2
CC(C)n1cnc2c(NCCc3ccc(O)cc3)nc(-c3csc4ccccc34)nc21 [StemRegenin 1 (SR1)] | 0.931 | 1.13 | 1.12 | 1.04 | 1.04 | 0.909
Cc1cnc(-c2cc(N3CCN(C(=O)CCS(C)(=O)=O)CC3)ncc2Cl)c(C)c1 | 0.761 | 1.09 | 1.04 | 1.23 | 0.662 | 1.03
O=C(O)[C@H](O)Cc1ccc(O)c(O)c1 [Danshensu] | 1.51 | 1.33 | 0.736 | 0.877 | 1.33 | 1.65
C=C1CC/C=C(/C)CC[C@@H]2[C@@H]1CC2(C)C [Œ≤-Caryophyllene] | 1.02 | 0.652 | 0.86 | 0.747 | 0.457 | 1.68
COc1ccnc(C[S+]([O-])c2nc3cc(OC(F)F)ccc3[nH]2)c1OC (configuration not stated) [Pantoprazole sodium] | 0.766 | 0.778 | 1.1 | 1.01 | 1.03 | 0.752
C#C[C@]1(OC(C)=O)CC[C@H]2[C@@H]3CCC4=C[C@@H](OC(C)=O)CC[C@@H]4[C@H]3CC[C@@]21C [Ethynodiol diacetate] | 1.27 | 1.31 | 0.938 | 1.29 | 0.735 | 1.1
O=C(NCc1ccccc1)c1csc(Nc2ccncn2)n1 [Thiazovivin] | 1.92 | 1.18 | 2.87 | 2.01 | 1.84 | 1.6
COCC(=O)NC/C=C/c1ccc2ncnc(Nc3ccc(Oc4ccc(C)nc4)c(C)c3)c2c1 | 0.785 | 1.34 | 1.13 | 0.952 | 0.896 | 0.777
CCCCCCCCCCCCCCCCCCOCC(O)CO (configuration not stated) [Batyl alcohol] | 0.871 | 0.609 | 0.705 | 1.18 | 0.262 | 0.921
CN(C)c1nc(N(C)C)nc(N(C)C)n1 [Altretamine] | 1.11 | 0.902 | 0.807 | 1.32 | 0.597 | 0.929
CCCCc1nc(-c2ccc(OCCCN(CC)CC)cc2)cn1-c1ccc(Oc2ccc(Cl)cc2)cc1 [Azeliragon] | 6.58 | 4.65 | 0.73 | 3.3 | 1.05 | 1.71
CC(=O)O[C@@H]1CC[C@@]2(C)[C@@H](CC[C@]3(C)[C@@H]2C(=O)C=C2[C@@H]4[C@@H](C)[C@H](C)CC[C@]4(C)CC[C@]23C)[C@@]1(C)C(=O)O | 0.752 | 0.999 | 1.02 | 0.939 | 0.732 | 0.773
O=c1cc(-c2ccccc2)oc2cc(O)cc(O)c12 [Chrysin] | 1.58 | 1.09 | 1.1 | 1 | 1.37 | 1.37
N=C(N)Nc1ccc(C(=O)Oc2ccc3cc(C(=N)N)ccc3c2)cc1 [Nafamostat Mesylate] | 1.58 | 1.62 | 1.06 | 1.02 | 0.93 | 1.24
O=C(CCCCCCC(=O)NO)NO [Suberohydroxamic acid] | 1.22 | 1.22 | 1.18 | 2.06 | 1.84 | 1.28
COc1ccc(CC(C)(C)NC[C@H](O)c2cc(O)cc3c2OCC(=O)N3)cc1 [Olodaterol hydrochloride] | 1.07 | 0.364 | 1.21 | 1.12 | 0.379 | 1.1
O=C(Nc1ccccc1Br)N[C@@H]1CCN(c2ccc(C(F)(F)F)cn2)C1 | 0.896 | 0.999 | 0.688 | 0.9 | 0.544 | 1.21
CC1(C)S[C@@H]2[C@H](NC(=O)[C@H](N)c3ccccc3)C(=O)N2[C@H]1C(=O)O [Ampicillin Trihydrate] | 1.3 | 1.2 | 0.921 | 0.762 | 0.667 | 1.53
CN(C[C@@H]1COCCO1)S(=O)(=O)Nc1ccc2ccc3ncc(-c4cnn(C)c4)cc3c(=O)c2c1 | 1 | 0.895 | 1.01 | 3.07 | 0.888 | 1
CC(C)c1cc(-c2n[nH]c(=O)n2-c2ccc3c(ccn3C)c2)c(O)cc1O [Ganetespib (STA-9090)] | 3.55 | 2.86 | 4.37 | 2.43 | 3.34 | 2.93
FCOC(C(F)(F)F)C(F)(F)F [Sevoflurane] | 1.15 | 0.865 | 0.847 | 0.867 | 0.827 | 1.51
